# Inconclusive results are not listed. Where a call stands in place of a potency, no number is given. Activity calls are given as the source filed them. Calls follow the shape of the dose curve; as a rule, active = well fitted inhibition curve with a large enough effect; inconclusive = small, poorly fitted or top-dose-only effect; inactive = flat fitted curve, though single readings scatter.
# Experiments:
# Test in all cases: qHTS profiling for inhibitors of Plasmodium falciparum proliferation (AID 504749); also: nearly all actives have a fitted effect of over 60% in size
# Conditions in all cases: P. falciparum in erythrocytes, SYBR Green DNA, 72 h; series mostly up to 28.7 µM
# ATS189 = tested on: ATS189
# Summary of the method: (§1)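 Parasite proliferation within erythrocytes, 72 h exposure. Endpoint: SYBR Green I fluorescence after overnight lysis at room temperature. Controls: 0.29 uM artemisinin, DMSO.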
# ATS95 = tested on: ATS95
# Summary of the method: as §1
# C2A = tested on: C2A
# Summary of the method: as §1
# CP191 = tested on: CP191
# Summary of the method: as §1
# CP192 = tested on: CP192
# Summary of the method: as §1
# CP194 = tested on: CP194
# Summary of the method: as §1
# CP201 = tested on: CP201
# Summary of the method: as §1
# CP203 = tested on: CP203
# Summary of the method: as §1
# CP215 = tested on: CP215
# Summary of the method: as §1
# CP217 = tested on: CP217
# Summary of the method: as §1
# CP237 = tested on: CP237
# Summary of the method: as §1
# CP238 = tested on: CP238
# Summary of the method: as §1
# CP247 = tested on: CP247
# Summary of the method: as §1
# CP250 = tested on: CP250
# Summary of the method: as §1
# CP252 = tested on: CP252
# Summary of the method: as §1
# CP256 = tested on: CP256
# Summary of the method: as §1
# CP260 = tested on: CP260
# Summary of the method: as §1
# CP262 = tested on: CP262
# Summary of the method: as §1
# CP185 = tested on: CP185
# Summary of the method: as §1
# CP211 = tested on: CP211
# Summary of the method: as §1
# Potency is read from the fitted curve at half-maximal effect.
SMILES,Potency (ATS189),Potency (ATS95),Potency (C2A),Potency (CP191),Potency (CP192),Potency (CP194),Potency (CP201),Potency (CP203),Potency (CP215),Potency (CP217),Potency (CP237),Potency (CP238),Potency (CP247),Potency (CP250),Potency (CP252),Potency (CP256),Potency (CP260),Potency (CP262),Potency (CP185),Potency (CP211)
COc1cccc2c1C(=O)c1c(O)c3c(c(O)c1C2=O)C[C@@](O)(C(=O)CO)C[C@@H]3O[C@H]1C[C@H](N)[C@H](OC2CCCCO2)[C@H](C)O1 (stereo partly drawn),11200 nM (active),3980 nM (active),8910 nM (active),8910 nM (active),8490 nM (active),9530 nM (active),9530 nM (active),4780 nM (active),6750 nM (active),4470 nM (active),2240 nM (active),5010 nM (active),3550 nM (active),2510 nM (active),11200 nM (active),8910 nM (active),2240 nM (active),inactive,,
CCCCCCCCCCCC(CC1OC(=O)C1CCCCCC)OC(=O)C(CC(C)C)NC=O (stereo not drawn),,794 nM (active),562 nM (active),562 nM (active),inactive,9530 nM (active),inactive,,,2240 nM (active),794 nM (active),708 nM (active),398 nM (active),447 nM (active),794 nM (active),708 nM (active),794 nM (active),inactive,708 nM (active),
CCC(C(=O)O)C1CCC(C)C(C(C)C(O)C(C)C(=O)C(CC)C2OC3(C=CC(O)[C@@]4(CC[C@](C)(C5CC[C@@](O)(CC)C(C)O5)O4)O3)C(C)CC2C)O1 (stereo partly drawn),1260 nM (active),1120 nM (active),1120 nM (active),1000 nM (active),849 nM (active),601 nM (active),953 nM (active),269 nM (active),675 nM (active),1120 nM (active),447 nM (active),1120 nM (active),891 nM (active),1120 nM (active),891 nM (active),2000 nM (active),631 nM (active),849 nM (active),1260 nM (active),536 nM (active)
Nc1nc2c(c(=O)[nH]1)N(C=O)[C@H](CNc1ccc(C(=O)N[C@@H](CCC(=O)O)C(=O)O)cc1)CN2,inactive,inactive,inactive,inactive,inactive,inactive,inactive,inactive,inactive,inactive,inactive,inactive,inactive,inactive,inactive,inactive,inactive,inactive,inactive,inactive
OCC(O)C(O)C(O)CO (stereo not drawn),inactive,inactive,inactive,inactive,inactive,inactive,inactive,inactive,inactive,inactive,inactive,inactive,inactive,inactive,inactive,inactive,inactive,inactive,inactive,inactive
COc1ccc([C@@H]2CNC(=O)C2)cc1OC1CCCC1,inactive,,inactive,inactive,inactive,inactive,inactive,inactive,inactive,inactive,inactive,inactive,inactive,inactive,inactive,inactive,inactive,inactive,inactive,inactive
COc1ccc2c(c1OC)C(=O)OC2[C@H]1c2c(cc3c(c2OC)OCO3)CCN1C (stereo partly drawn),inactive,inactive,inactive,inactive,inactive,inactive,inactive,inactive,inactive,inactive,inactive,inactive,inactive,inactive,inactive,inactive,inactive,inactive,inactive,inactive

# Source: PubChem BioAssay (NCATS)
